# According to PubChem BioAssay (NCATS):
# “And” between values parts separate entries of the source, which are not always exact repeats. Equal values may be shown once. Inconclusive results are not listed. The source made the active and inactive calls. The call rests on the fitted dose curve; in most records, active means well fitted inhibition curve with a large enough effect; inconclusive means small, poorly fitted or top-dose-only effect; inactive means flat fitted curve, though single readings scatter.
# Tested on: CRL-7250
# Assay: Cytotoxic Profiling of Annotated Libraries Using Quantitative High-Throughput Screening (AID 1296008); further: nearly all actives have a fitted effect of over 60% in size
# Settings: Five cell lines viability, CellTiter-Glo ATP luminescence, 48-72 h; max response: hits give low values
# Outline: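 Compounds were pin-transferred onto cells and incubated 48 or 72 hr at 37 degree Celsius, 95% humidity. CellTiter-Glo was added, plates sat 10 min at room temperature, then ATP-coupled luminescence was imaged as the viability read-out.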
# On the % scale 0 is the no-effect control and ±100 the full control effect; potency means the concentration at half of the fitted maximal effect.
Compound,max response,Potency,outcome
CC(C)C1=CCC(C)(O)C(OC2OC(CO)C(O)C(O)C2O)C1 (configuration not stated),-1.73% (inactive),–,–
CC(C)C1=CC2=CCC3[C@](C)(CCC[C@@]3(C)C(=O)O)C2CC1O (some centres not stated),-2.15% (inactive),–,–
CCC1CC2C(C)=CC3CCCCC3C2(C)C2(OC(=O)C(C)(O)OC2=O)O1 (configuration not stated),0.081% (inactive),–,–
COC(=O)C1C(c2ccc(O)cc2)C(C(=O)OC)C1c1ccc(O)cc1 (configuration not stated),-3.45% (inactive),–,–
COc1cc(N2CCC(N(C)C)CC2)ccc1Nc1ncc(Cl)c(Nc2ccccc2P(C)(C)=O)n1,–,2.91 µM (active) and 1.48 µM (active),–
O=C(O)c1cc(O)c2cccc(O)c2c1O[C@@H]1O[C@H](CO)[C@@H](O)[C@H](O)[C@H]1O,-1.91% (inactive),–,–
C[C@]12CC[C@@H]3c4ccc(O[C@@H]5O[C@H](C(=O)O)[C@@H](O)[C@H](O)[C@H]5O)cc4CC[C@H]3[C@@H]1CCC2=O,-0.486% (inactive),–,–
O=C(O)CCc1cc2ccoc2cc1O[C@@H]1O[C@H](CO[C@@H]2OC[C@](O)(CO)[C@H]2O)[C@@H](O)[C@H](O)[C@H]1O,-5.99% (inactive),–,–
C[C@@H]1C[C@H](O)/C=C/[C@H](O)[C@@H](O)CC(=O)O1,2.61% (inactive),–,–
CC(=O)c1c(O)cc2c(c1C)C(=O)CC(O)C2 (configuration not stated),4.51% (inactive),–,–
CC1=CC(=O)C[C@H]2[C@@H]1CC[C@@H](C)[C@]21CO[C@H](c2ccoc2)C1=O,3.91% (inactive),–,–
CC1(C)CCC[C@@]2(C)[C@H]1[C@H](O)C=C1COC(=O)[C@@]12O,–,–,inactive
